Some test systems named below: SR leukemia; RPMI-8226 leukemia; OVCAR-8 ovarian; OVCAR-5 ovarian; OVCAR-4 ovarian; SK-OV-3 ovarian; IGROV1 ovarian; OVCAR-3 ovarian; HS 578T breast; NCI/ADR-RES ovarian.
Assay in all cases: NCI-60 one-dose screen, 48 h (100 = growth as untreated, 0 = no growth, -100 = all killed)
Common to all, as to settings: 10 µM unless noted

SMILES strings stand for the structures. Compounds without any hit were thinned out: in the full panel of roughly 83,000, 20% have a hit.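 Method: cells in 96-well plates; compound added at one concentration; 48 h incubation; percent growth measured; values under 10 scored active.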 Values without a mark were called inactive. Active and inactive are the calls of the source.

`C=C1C(=O)O[C@H]2[C@H]1CC/C(COC(=O)/C=C\C(=O)NCc1ccc(Cn3c(=O)sn(CCCl)c3=O)cc1)=C\CC[C@@]1(C)O[C@@H]21`: the growth is 15.5% with SR leukemia; 74.8% in the test on RPMI-8226 leukemia; 86.9% in the test with OVCAR-8 ovarian; 91% with OVCAR-5 ovarian; 96.3% in the test with OVCAR-4 ovarian; 115% in the test on SK-OV-3 ovarian. The growth in the test on IGROV1 ovarian is 34.8%; in the test with OVCAR-3 ovarian, 36.2%; in the test on HS 578T breast it was 110%; in the test with NCI/ADR-RES ovarian, 108%.
With `COc1cc(OC)c(C(=O)C(CN(C)C)CN(C)C)cc1OC`, the growth with SR leukemia is -49.3% (active); in the test on RPMI-8226 leukemia, -18.1% (active); in the test with OVCAR-8 ovarian it was 104%; with OVCAR-5 ovarian, 110%; in the test with OVCAR-4 ovarian it was 54.1%; in the test with SK-OV-3 ovarian, 85.1%. Also, the growth was 109% with IGROV1 ovarian, 1.07% (active) with OVCAR-3 ovarian, 108% in the test on HS 578T breast and 94.3% in the test with NCI/ADR-RES ovarian.
As for `Cc1cccc(-c2nc(Nc3ccc4ncsc4c3)c3ccccc3n2)n1`, the growth in the test on SR leukemia was 69.2%; with RPMI-8226 leukemia it was 30.6%; in the test on OVCAR-8 ovarian it was 53.4%; with OVCAR-5 ovarian it was 97.7%; with OVCAR-4 ovarian, 30.7%; in the test with SK-OV-3 ovarian, 113%. The growth is 16.6% in the test with IGROV1 ovarian, 10.1% in the test on OVCAR-3 ovarian, 116% in the test on HS 578T breast and 86.9% in the test with NCI/ADR-RES ovarian.
As to `Cc1ccc2nc(-c3ccc(C(=O)NNC(=S)Nc4ccccc4)cc3)[nH]c2c1`, the growth with SR leukemia is 88.6%; in the test on RPMI-8226 leukemia it was 85.1%; with OVCAR-8 ovarian, 95.7%; in the test on OVCAR-5 ovarian, 98.3%; with OVCAR-4 ovarian, 88.2%; with SK-OV-3 ovarian, 98.3%. In addition, the growth is 86.4% in the test on IGROV1 ovarian, 95% in the test with OVCAR-3 ovarian, 111% with HS 578T breast and 100% in the test on NCI/ADR-RES ovarian.
`N#Cc1nc(-c2ccccc2)oc1S(=O)(=O)N1CCN(c2ccc(F)cc2)CC1`: the growth is -20.3% (active) with SR leukemia; 36% with RPMI-8226 leukemia; 63.1% in the test on OVCAR-8 ovarian; 102% in the test on OVCAR-5 ovarian; 107% with OVCAR-4 ovarian; 109% with SK-OV-3 ovarian. In addition, the growth is 45.6% in the test on IGROV1 ovarian, 51.9% in the test on OVCAR-3 ovarian, 103% in the test on HS 578T breast and 96.4% in the test with NCI/ADR-RES ovarian.
In the case of `COc1ccc(/C(C)=C(\c2ccc(Cl)cc2)c2ccc(OCCN3CCCCC3)cc2)cc1`, the growth was -7.55% (active) in the test on SR leukemia; 7.75% (active) in the test on RPMI-8226 leukemia; 69.6% in the test with OVCAR-8 ovarian; 67.9% in the test on OVCAR-5 ovarian; 59.9% in the test on OVCAR-4 ovarian; 77.5% in the test on SK-OV-3 ovarian. Also, the growth with IGROV1 ovarian was 64.5%; in the test on OVCAR-3 ovarian it was 74.9%; with HS 578T breast, 63.6%; with NCI/ADR-RES ovarian it was 76.8%.
As for `CNC(=O)c1cc(Oc2cccc3nc(NC(=O)Nc4cc(C(F)(F)F)ccc4Cl)ccc23)ccn1`, the growth is 48.2% in the test with SR leukemia; 78.8% in the test on RPMI-8226 leukemia; 78% in the test with OVCAR-8 ovarian; 98.7% with OVCAR-5 ovarian; -10.5% (active) with OVCAR-4 ovarian; 115% in the test on SK-OV-3 ovarian. Further, the growth with IGROV1 ovarian is 108%; in the test with OVCAR-3 ovarian, 95.4%; with HS 578T breast it was 76.4%; in the test with NCI/ADR-RES ovarian, 93.8%.
Turning to `CC(C)(C)n1cc(-c2ccnc(NCCCNS(=O)(=O)c3ccc(C(F)(F)F)cc3)c2)c(-c2cccc(F)c2)n1`, the growth in the test with SR leukemia was 25.2%; with RPMI-8226 leukemia it was 55.9%; with OVCAR-8 ovarian, 83.1%; in the test on OVCAR-5 ovarian, 85.4%; with OVCAR-4 ovarian, 99.7%; in the test on SK-OV-3 ovarian it was 94.2%. For the same molecule, the growth is 84.1% in the test on IGROV1 ovarian, 95% with OVCAR-3 ovarian, 95% in the test with HS 578T breast and 76.5% in the test on NCI/ADR-RES ovarian.
Consider `Nc1nc(N)c2c(n1)NC(c1cccc(Nc3ccnc4cc(C(F)(F)F)ccc34)c1)CC(c1ccccc1)=N2` (stereo not given), for which the growth in the test on SR leukemia was 4.11% (active); in the test with RPMI-8226 leukemia, 9.67% (active); with OVCAR-8 ovarian, 63%; with OVCAR-5 ovarian it was 113%; in the test on OVCAR-4 ovarian it was 57.8%; in the test with SK-OV-3 ovarian, 65.3%. Also, the growth in the test on IGROV1 ovarian was 59.4%; with OVCAR-3 ovarian, 45.3%; with HS 578T breast, 53.7%; in the test on NCI/ADR-RES ovarian, 70.2%.
Regarding `COc1ccc(CNc2c3ccccc3nc3ccccc23)c(OC)c1`, the growth was 18.1% with SR leukemia; 34.9% with RPMI-8226 leukemia; 37.8% in the test on OVCAR-8 ovarian; 50.3% in the test on OVCAR-5 ovarian; 39.7% with OVCAR-4 ovarian; 63.3% in the test on SK-OV-3 ovarian. Besides, the growth is 22.4% in the test on IGROV1 ovarian, 69.2% in the test with OVCAR-3 ovarian, 68.9% in the test on HS 578T breast and 35.6% in the test on NCI/ADR-RES ovarian.
In the case of `CCN(CC)Cc1cc(Nc2ccnc3cc(Cl)ccc23)ccc1O`, the growth in the test with SR leukemia is 82.7%; in the test with RPMI-8226 leukemia, 93.3%; in the test with OVCAR-8 ovarian, 100%; with OVCAR-5 ovarian it was 97.7%; in the test on OVCAR-4 ovarian it was 94.4%; in the test with SK-OV-3 ovarian, 116%. The growth is 88.4% in the test with IGROV1 ovarian, 88.5% in the test on OVCAR-3 ovarian, 91.6% in the test with HS 578T breast and 93.9% with NCI/ADR-RES ovarian.
As for `N#CSc1c[nH]c2cccc(/C=C/C(=O)/C=C(O)/C=C/c3cccc4[nH]cc(SC#N)c34)c12`, the growth was 0.385% (active) in the test on SR leukemia; -28.9% (active) with RPMI-8226 leukemia; -34.2% (active) with OVCAR-8 ovarian; -69.6% (active) with OVCAR-5 ovarian; -20.1% (active) in the test with OVCAR-4 ovarian; -24% (active) in the test with SK-OV-3 ovarian. Also, the growth in the test on IGROV1 ovarian was -37.4% (active); in the test with OVCAR-3 ovarian it was -17.6% (active); in the test with HS 578T breast, 22.8%; with NCI/ADR-RES ovarian, 39.9%.
Turning to `CN1CCN(CCOc2ccc(-c3cnc4c(-c5cccc(F)c5F)cnn4c3)cc2)CC1`, the growth is -1.72% (active) with SR leukemia; -30.5% (active) in the test with RPMI-8226 leukemia; 4.29% (active) in the test with OVCAR-8 ovarian; 116% in the test with OVCAR-5 ovarian; -49.8% (active) in the test on OVCAR-4 ovarian; 108% in the test with SK-OV-3 ovarian. Further, the growth with IGROV1 ovarian was 81.7%; in the test on OVCAR-3 ovarian, -52.6% (active); in the test with HS 578T breast it was 103%; in the test on NCI/ADR-RES ovarian, 8.9% (active).
Regarding `CS(=O)(=O)Nc1cc(-c2ccc3ncc(C#N)c(Nc4ccc(F)c(Cl)c4)c3c2)cnc1Cl`, the growth with SR leukemia is -0.801% (active); with RPMI-8226 leukemia, -38.5% (active); with OVCAR-8 ovarian, 4.09% (active); in the test with OVCAR-5 ovarian, 6.33% (active); with OVCAR-4 ovarian, -6.46% (active); with SK-OV-3 ovarian it was -25.7% (active). The growth with IGROV1 ovarian is -16.4% (active); with OVCAR-3 ovarian, -19.3% (active); in the test on HS 578T breast it was -17.7% (active); in the test with NCI/ADR-RES ovarian it was 21.9%.
For `Cc1ccc(/C=C/C(=O)c2cccc(OCCCOc3cccc(C(=O)/C=C/c4ccc(C)cc4)c3)c2)cc1`, the growth was 25.9% in the test with SR leukemia; -0.643% (active) in the test with RPMI-8226 leukemia; 87.5% with OVCAR-8 ovarian; 124% with OVCAR-5 ovarian; 65.3% with OVCAR-4 ovarian; 99.2% in the test with SK-OV-3 ovarian. Moreover, the growth with IGROV1 ovarian is 77.2%; with OVCAR-3 ovarian it was 82.4%; in the test on HS 578T breast it was 86.1%; in the test with NCI/ADR-RES ovarian it was 91.4%.
Turning to `O=C(/C=C(O)/C=C/c1cccc2[nH]ccc12)/C=C/c1cccc2[nH]ccc12`, the growth was 10.3% in the test on SR leukemia; 2.9% (active) with RPMI-8226 leukemia; 72.6% in the test with OVCAR-8 ovarian; 99.7% with OVCAR-5 ovarian; 91.7% in the test with OVCAR-4 ovarian; 85.6% with SK-OV-3 ovarian. In addition, the growth is 70.3% in the test with IGROV1 ovarian, 103% in the test with OVCAR-3 ovarian, 91% with HS 578T breast and 87.6% with NCI/ADR-RES ovarian.
In the case of `CC[C@]12C=CCN3CC[C@@]4(c5ccc(OC)cc5N(C)[C@H]4[C@@](O)(C(=O)OC)[C@@H]1OC(=O)CCC[P+](c1ccccc1)(c1ccccc1)c1ccccc1)[C@@H]32`, the growth in the test with SR leukemia is 9.57% (active); with RPMI-8226 leukemia, -12.6% (active); with OVCAR-8 ovarian it was 3.13% (active); in the test on OVCAR-5 ovarian, 21.4%; in the test on OVCAR-4 ovarian it was -3.58% (active); with SK-OV-3 ovarian it was -21% (active). Also, the growth in the test on IGROV1 ovarian is -0.0574% (active); in the test with OVCAR-3 ovarian, -2.49% (active); in the test on HS 578T breast, 25.5%; with NCI/ADR-RES ovarian, 100%.
With `C/C(=N\O)c1ccc(NC(=O)CSc2nnc(-c3cc(-c4ccc(S(C)(=O)=O)cc4)nc4ccccc34)n2-c2ccccc2)cc1`, the growth in the test with SR leukemia is 62.4%; with RPMI-8226 leukemia, 48.2%; in the test on OVCAR-8 ovarian, 82.6%; in the test with OVCAR-5 ovarian it was 97.3%; in the test with OVCAR-4 ovarian it was 98.7%; in the test on SK-OV-3 ovarian, 115%. In addition, the growth in the test with IGROV1 ovarian is 80.9%; in the test on OVCAR-3 ovarian, 102%; in the test with HS 578T breast, 73.4%; with NCI/ADR-RES ovarian it was 96.8%.
On to `CN1CCN(Cc2ccc(NC(=O)c3cncc(C#Cc4cnc(N)c5ncccc45)c3)cc2C(F)(F)F)CC1`, for which the growth with SR leukemia is 12.4%; in the test on RPMI-8226 leukemia, 19.5%; in the test with OVCAR-8 ovarian, -29% (active); with OVCAR-5 ovarian, -26.5% (active); with OVCAR-4 ovarian, -21.9% (active); in the test with SK-OV-3 ovarian, 2.59% (active). Further, the growth in the test with IGROV1 ovarian was -50.8% (active); in the test on OVCAR-3 ovarian it was 15.3%; in the test on HS 578T breast it was -30.3% (active); with NCI/ADR-RES ovarian, -55.3% (active).
Turning to `CS(=O)(=O)c1ccc(NC(=O)c2ccccc2)nc1`, the growth with SR leukemia is 76.8%; in the test on RPMI-8226 leukemia it was 100%; in the test on OVCAR-8 ovarian, 107%; in the test on OVCAR-5 ovarian it was 108%; in the test with OVCAR-4 ovarian, 115%; in the test on SK-OV-3 ovarian it was 94.1%. The growth was 111% in the test with IGROV1 ovarian, 110% with OVCAR-3 ovarian, 98.1% in the test with HS 578T breast and 110% with NCI/ADR-RES ovarian.
Take `C=CCC(CCCC)(C(=O)OCC)C(=O)OCC`: the growth is 95.9% with SR leukemia; 94.8% in the test on RPMI-8226 leukemia; 102% in the test on OVCAR-8 ovarian; 106% in the test with OVCAR-5 ovarian; 116% with OVCAR-4 ovarian; 117% in the test on SK-OV-3 ovarian. For the same molecule, the growth in the test with IGROV1 ovarian was 119%; in the test with OVCAR-3 ovarian, 118%; with HS 578T breast, 127%; in the test with NCI/ADR-RES ovarian, 108%.

The values are drawn from PubChem BioAssay (NCI).
